# According to paper PMC7862700, “An all-to-all approach to the identification of sequence-specific readers for epigenetic DNA modifications on cytosine”:
# Key:
# Assay in all cases: DAPPL (digital affinity profiling via proximity ligation, sequencing); 10 mM Tris-HCl pH 7.5, 50 mM NaCl, 1 mM DTT, 4% glycerol, room temperature, 30 min; GST-TFs on glutathione beads, 16-mer random dsDNA library, 0.1% formaldehyde crosslink after washing; high values mean tight binding
# FEV = target: T1, FEV (Homo sapiens, UniProt Q99581 1-238); details: protein: recombinant; tags: N-terminal GST; dsDNA, one strand shown
# T1 sequence: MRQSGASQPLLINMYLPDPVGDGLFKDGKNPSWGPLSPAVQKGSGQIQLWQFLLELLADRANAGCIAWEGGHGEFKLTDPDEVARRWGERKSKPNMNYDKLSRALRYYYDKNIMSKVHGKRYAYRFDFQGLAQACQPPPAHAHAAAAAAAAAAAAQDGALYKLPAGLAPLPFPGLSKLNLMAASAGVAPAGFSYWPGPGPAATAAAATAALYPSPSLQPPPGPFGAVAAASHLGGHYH
# Method in brief: (§1)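 Human transcription factors carrying a GST fusion were produced in yeast, bound to glutathione beads, tagged with DNA barcodes and pooled together with a tag-only sample. Each pool was held with 200 nmole of a random double-stranded 16-mer DNA library in Tris/NaCl/DTT/glycerol buffer for 30 min at room temperature, then washed, crosslinked in 0.1% formaldehyde, proximity-ligated with BsaI/T4 ligase (1 h, 37 °C), PCR-amplified and sequenced on an Illumina NextSeq500. Binding signal is the read frequency of each hexamer for a given factor divided by its frequency in the tag-only sample.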
# ETV5 = ETV5 (Homo sapiens, UniProt P41161 1-510); details: protein: recombinant; tags: N-terminal GST; dsDNA, one strand shown
# Method in brief: as §1
# HSF1 = HSF1 (Homo sapiens, UniProt Q00613 1-529); details: protein: recombinant; tags: N-terminal GST; chain copies: 3; dsDNA, one strand shown
# Method in brief: as §1
# SPIC = target: T2, SPIC (Homo sapiens, UniProt Q8N5J4 1-248); details: protein: recombinant; tags: N-terminal GST; dsDNA, one strand shown
# T2 sequence: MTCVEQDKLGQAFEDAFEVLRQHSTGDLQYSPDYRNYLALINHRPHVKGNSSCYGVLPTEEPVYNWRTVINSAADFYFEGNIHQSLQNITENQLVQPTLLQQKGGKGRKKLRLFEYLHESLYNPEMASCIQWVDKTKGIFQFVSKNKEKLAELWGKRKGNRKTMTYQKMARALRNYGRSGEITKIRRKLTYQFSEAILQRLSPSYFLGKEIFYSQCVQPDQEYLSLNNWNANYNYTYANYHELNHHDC
# Method in brief: as §1
# ELF4 = ELF4 (Homo sapiens, UniProt Q99607 1-663); details: protein: recombinant; tags: N-terminal GST; dsDNA, one strand shown
# Method in brief: as §1
# ELK4 = target: T3, ELK4 (Homo sapiens, UniProt P28324-2 1-405); details: protein: recombinant; tags: N-terminal GST; dsDNA, one strand shown
# T3 sequence: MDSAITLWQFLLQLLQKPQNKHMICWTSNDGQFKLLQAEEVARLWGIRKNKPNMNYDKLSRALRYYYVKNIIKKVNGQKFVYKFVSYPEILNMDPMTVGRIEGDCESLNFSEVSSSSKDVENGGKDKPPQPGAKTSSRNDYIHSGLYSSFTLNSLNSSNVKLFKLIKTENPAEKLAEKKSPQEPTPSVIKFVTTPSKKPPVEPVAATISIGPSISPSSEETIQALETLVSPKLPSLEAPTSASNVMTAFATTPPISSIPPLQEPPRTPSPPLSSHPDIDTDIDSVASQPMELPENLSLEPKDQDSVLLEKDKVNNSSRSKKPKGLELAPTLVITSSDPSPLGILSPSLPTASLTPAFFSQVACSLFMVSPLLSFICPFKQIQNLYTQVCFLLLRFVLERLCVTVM
# Method in brief: as §1
# ETV2 = target: T4, ETV2 (Homo sapiens, UniProt O00321 1-342); details: protein: recombinant; tags: N-terminal GST; dsDNA, one strand shown
# T4 sequence: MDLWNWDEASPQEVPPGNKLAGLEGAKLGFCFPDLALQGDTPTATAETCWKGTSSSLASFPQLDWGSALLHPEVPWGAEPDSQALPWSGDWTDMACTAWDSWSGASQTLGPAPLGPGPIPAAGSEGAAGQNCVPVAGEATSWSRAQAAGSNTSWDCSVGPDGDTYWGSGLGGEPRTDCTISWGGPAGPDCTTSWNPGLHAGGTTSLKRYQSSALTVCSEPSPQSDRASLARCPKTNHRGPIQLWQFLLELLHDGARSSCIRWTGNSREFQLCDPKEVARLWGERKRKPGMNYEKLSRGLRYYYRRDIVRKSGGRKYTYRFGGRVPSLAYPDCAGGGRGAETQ
# Method in brief: as §1
# ELF3 = target: T5, ELF3 (Homo sapiens, UniProt P78545 1-371); details: protein: recombinant; tags: N-terminal GST; dsDNA, one strand shown
# T5 sequence: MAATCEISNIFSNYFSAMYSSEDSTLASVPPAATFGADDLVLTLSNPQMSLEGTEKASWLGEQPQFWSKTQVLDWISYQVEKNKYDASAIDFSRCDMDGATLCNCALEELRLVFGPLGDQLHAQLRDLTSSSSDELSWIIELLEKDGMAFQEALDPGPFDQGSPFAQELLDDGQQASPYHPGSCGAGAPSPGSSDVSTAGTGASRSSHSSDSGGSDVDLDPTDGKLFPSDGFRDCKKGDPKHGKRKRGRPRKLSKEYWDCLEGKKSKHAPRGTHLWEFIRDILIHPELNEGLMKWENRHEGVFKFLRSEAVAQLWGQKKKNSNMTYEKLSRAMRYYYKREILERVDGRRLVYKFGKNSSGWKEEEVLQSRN
# Method in brief: as §1
# CRX = CRX (Homo sapiens, UniProt O43186 1-299); details: protein: recombinant; tags: N-terminal GST; dsDNA, one strand shown
# Method in brief: as §1
# ETV1 = ETV1 (Homo sapiens, UniProt P50549 1-477); details: protein: recombinant; tags: N-terminal GST; dsDNA, one strand shown
# Method in brief: as §1
# Sequence of HSF1 (Q00613 whole entry): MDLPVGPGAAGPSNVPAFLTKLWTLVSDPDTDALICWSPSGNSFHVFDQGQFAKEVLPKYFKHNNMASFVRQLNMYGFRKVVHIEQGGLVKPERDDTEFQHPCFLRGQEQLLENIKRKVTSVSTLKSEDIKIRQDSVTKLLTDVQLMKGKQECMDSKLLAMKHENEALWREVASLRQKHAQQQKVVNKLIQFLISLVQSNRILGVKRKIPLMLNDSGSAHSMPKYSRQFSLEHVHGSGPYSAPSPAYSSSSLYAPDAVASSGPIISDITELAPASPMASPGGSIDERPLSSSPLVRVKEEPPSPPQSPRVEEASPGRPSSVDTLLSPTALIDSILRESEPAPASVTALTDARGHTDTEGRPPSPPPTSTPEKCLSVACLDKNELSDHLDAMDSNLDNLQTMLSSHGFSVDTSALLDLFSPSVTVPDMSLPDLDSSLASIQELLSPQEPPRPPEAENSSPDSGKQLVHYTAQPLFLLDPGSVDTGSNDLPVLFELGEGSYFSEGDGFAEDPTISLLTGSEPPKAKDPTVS
# Sequence of CRX (O43186 whole entry): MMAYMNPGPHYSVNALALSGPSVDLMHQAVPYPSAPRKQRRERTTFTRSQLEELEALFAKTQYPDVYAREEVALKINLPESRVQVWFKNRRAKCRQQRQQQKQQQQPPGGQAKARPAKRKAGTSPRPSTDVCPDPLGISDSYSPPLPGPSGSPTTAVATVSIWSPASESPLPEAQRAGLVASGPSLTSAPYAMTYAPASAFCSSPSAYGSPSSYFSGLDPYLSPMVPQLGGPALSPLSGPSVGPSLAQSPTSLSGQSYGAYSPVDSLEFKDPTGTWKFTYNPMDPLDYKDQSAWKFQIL
# Sequence of ETV1 (P50549 whole entry): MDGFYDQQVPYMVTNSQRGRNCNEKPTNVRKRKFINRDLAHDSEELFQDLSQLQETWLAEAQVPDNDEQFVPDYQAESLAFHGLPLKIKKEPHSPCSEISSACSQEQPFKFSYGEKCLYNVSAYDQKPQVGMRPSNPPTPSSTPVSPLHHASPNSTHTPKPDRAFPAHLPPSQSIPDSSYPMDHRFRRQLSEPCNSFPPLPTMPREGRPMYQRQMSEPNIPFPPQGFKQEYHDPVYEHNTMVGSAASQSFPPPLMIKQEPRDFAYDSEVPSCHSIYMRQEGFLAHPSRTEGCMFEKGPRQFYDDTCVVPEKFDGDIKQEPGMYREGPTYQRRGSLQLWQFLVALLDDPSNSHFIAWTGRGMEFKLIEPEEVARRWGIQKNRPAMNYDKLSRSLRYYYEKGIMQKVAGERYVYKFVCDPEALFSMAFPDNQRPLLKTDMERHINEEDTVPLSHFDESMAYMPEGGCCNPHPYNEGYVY
# Sequence of ETV5 (P41161 whole entry): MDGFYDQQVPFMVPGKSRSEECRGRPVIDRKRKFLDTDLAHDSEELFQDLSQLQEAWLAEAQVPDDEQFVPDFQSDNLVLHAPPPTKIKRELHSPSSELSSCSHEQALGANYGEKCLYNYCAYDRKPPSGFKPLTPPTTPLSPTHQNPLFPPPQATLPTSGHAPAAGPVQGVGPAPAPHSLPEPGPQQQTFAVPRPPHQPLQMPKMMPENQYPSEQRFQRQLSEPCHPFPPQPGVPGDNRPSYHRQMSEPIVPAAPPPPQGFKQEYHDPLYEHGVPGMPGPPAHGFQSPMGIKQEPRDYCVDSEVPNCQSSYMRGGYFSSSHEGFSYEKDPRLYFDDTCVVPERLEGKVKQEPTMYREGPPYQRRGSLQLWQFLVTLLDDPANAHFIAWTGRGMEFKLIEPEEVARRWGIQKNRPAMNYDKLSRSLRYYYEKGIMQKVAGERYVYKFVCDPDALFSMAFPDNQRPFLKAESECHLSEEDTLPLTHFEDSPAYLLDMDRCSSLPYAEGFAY
# Sequence of ELF4 (Q99607 whole entry): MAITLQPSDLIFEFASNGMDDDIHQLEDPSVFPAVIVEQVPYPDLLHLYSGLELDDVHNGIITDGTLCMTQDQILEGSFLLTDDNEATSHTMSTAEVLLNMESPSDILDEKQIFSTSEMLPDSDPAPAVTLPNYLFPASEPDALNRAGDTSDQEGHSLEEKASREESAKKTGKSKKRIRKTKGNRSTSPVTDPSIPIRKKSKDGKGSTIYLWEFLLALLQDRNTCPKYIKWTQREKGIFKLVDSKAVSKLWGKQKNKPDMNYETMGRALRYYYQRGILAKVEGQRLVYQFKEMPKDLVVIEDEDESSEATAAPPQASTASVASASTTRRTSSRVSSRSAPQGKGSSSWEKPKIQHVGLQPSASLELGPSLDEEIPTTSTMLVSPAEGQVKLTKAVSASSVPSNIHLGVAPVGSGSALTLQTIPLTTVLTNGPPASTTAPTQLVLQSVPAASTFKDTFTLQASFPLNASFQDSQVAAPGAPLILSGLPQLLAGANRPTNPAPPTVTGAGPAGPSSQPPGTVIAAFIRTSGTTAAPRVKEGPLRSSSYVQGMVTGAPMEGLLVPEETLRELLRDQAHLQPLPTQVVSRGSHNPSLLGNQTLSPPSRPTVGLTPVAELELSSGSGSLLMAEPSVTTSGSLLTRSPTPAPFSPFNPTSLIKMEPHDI
sequence,measurement,setting,value
ATGACT,binding signal,FEV,"1.4 fold enrichment (6-mer frequency, TF over GST control)"
same,binding signal,ETV5,"1.43 fold enrichment (6-mer frequency, TF over GST control)"
same,binding signal,HSF1,"1.21 fold enrichment (6-mer frequency, TF over GST control)"
same,binding signal,SPIC,"1.47 fold enrichment (6-mer frequency, TF over GST control)"
same,binding signal,ELF4,"1.41 fold enrichment (6-mer frequency, TF over GST control)"
same,binding signal,ELK4,"1.39 fold enrichment (6-mer frequency, TF over GST control)"
same,binding signal,ETV2,"1.41 fold enrichment (6-mer frequency, TF over GST control)"
same,binding signal,ELF3,"1.46 fold enrichment (6-mer frequency, TF over GST control)"
same,binding signal,CRX,"1.25 fold enrichment (6-mer frequency, TF over GST control)"
same,binding signal,ETV1,"1.36 fold enrichment (6-mer frequency, TF over GST control)"
